In PubChem BioAssay AID651710 (Broad Institute, 2012) one finds inhibition data, which are given here for 45 compounds.

Each structure is given as a SMILES string. In all, about 360,000 compounds went through this assay and about 1,600 (0.44%) were called active. The full list was thinned out, with actives kept by preference. A number with no mark means an inactive call.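 Rule for the calls: active = every replicate showing at least 50% inhibition; inconclusive = mean inhibition at least 50% but not in every replicate; inactive = the rest.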

The target of the experiment is DNA repair protein RAD52 homolog (Homo sapiens) (UniProt P43351). The experiment in a line: blockers of RAD52 strand annealing activity – biochemical, FRET, single point, set 2, primary screen (AID 651710). The note with it: recombinant RAD52 DNA annealing, FRET fluorescence; at 18.7 µM; stronger effect = higher value.
Sequence of DNA repair protein RAD52 homolog (Homo sapiens) (P43351 whole entry, looked up): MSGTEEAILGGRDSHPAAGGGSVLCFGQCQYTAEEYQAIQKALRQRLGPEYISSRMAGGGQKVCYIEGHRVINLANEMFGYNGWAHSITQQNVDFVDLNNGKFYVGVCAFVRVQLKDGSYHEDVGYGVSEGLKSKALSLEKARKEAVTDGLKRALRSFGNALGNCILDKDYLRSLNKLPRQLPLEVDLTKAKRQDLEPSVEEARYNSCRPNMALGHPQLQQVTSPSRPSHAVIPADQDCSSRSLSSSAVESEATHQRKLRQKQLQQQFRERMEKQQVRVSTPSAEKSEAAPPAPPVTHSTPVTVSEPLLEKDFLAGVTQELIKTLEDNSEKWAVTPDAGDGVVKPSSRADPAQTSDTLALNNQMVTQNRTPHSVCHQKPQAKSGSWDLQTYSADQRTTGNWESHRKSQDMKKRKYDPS
For `O=C(CCC(=O)Nc1ccccc1)N/N=C/c1ccccc1F`, the inhibition was -7.35%.
On to `C[C@H](CO)N1C[C@H](C)[C@H](CN(C)Cc2ccc(C(F)(F)F)cc2)OCCCC[C@H](C)Oc2ccc(NS(=O)(=O)c3ccc(Cl)cc3)cc2C1=O`, for which the inhibition is 5.56%.
Consider `COCCNc1nc(Nc2ccccc2Cl)c2sc(-c3ccccc3)cc2n1`, for which the inhibition is -21.9%.
As to `O=C(C1CCCC1)N1[C@H](CO)[C@@H](c2ccccc2)C12CN(CCC(F)(F)F)C2`, the inhibition was 6.31%.
Then `C#Cc1cc(N2CCN(C(=O)c3ccoc3)CC2)n2nc(-c3cccc(Cl)c3)cc2n1`, with 10.8%; and `CCCCCCCCCCOC(=O)Cn1c(COc2ccc(C)cc2)[n+](C)c2ccccc21`, with 79.8% (active); and `CN(C)C(=O)C[C@@H]1C[C@@H]2c3cc(NC(=O)C4CCOCC4)ccc3O[C@@H]2[C@@H](CO)O1`, with -0.675%.
As for `C[C@@H]1CCCCO[C@@H](CN(C)C)[C@@H](C)CN([C@H](C)CO)C(=O)c2cc(NC(=O)c3ccncc3)ccc2O1`, the inhibition was -19.4%.
As for `CC(C)NC(=O)Nc1ccc2c(c1)C(=O)N([C@@H](C)CO)C[C@H](C)[C@@H](CN(C)S(C)(=O)=O)O2`, the inhibition was -11%.
On to `Cc1noc(C)c1S(=O)(=O)Nc1ccc2c(c1)CC(=O)N([C@@H](C)CO)C[C@H](C)[C@H](CN(C)C(=O)Nc1ccccc1)O2`, for which the inhibition was -0.934%.
Take `C/C=C/c1ccc(C2[C@H]3CNC[C@@H]2N3Cc2cccc(OC)c2)cc1` (stereo not given in full): the inhibition is -8.08%.
On to `CCN(CC)CCNC(=O)c1ccc(NC(=O)c2cc(-c3ccncc3)nc3ccccc23)cc1`, for which the inhibition was 54.5% (active).
As to `CC(=O)N(C)C[C@H]1[C@H](c2ccc(C3=CCCCC3)cc2)[C@H](CO)N1CC1CC1`, the inhibition was 17.9%.
As to `COc1cccc(CNc2nc(NCc3cccs3)nc3ccsc23)c1`, the inhibition was 63.7% (active).
Regarding `Cc1nc(N=C(N)N)nc2c(C)cccc12`, the inhibition is 81.9% (active).
For the compound `COCC(=O)N1CC(=O)N2[C@H](C1)[C@H](c1ccc(C#CC3CCCCC3)cc1)[C@@H]2CO`, the inhibition was 6.1%.
Consider `CN(C)CCNC(=O)c1cccc(-c2cnc3c(NC=O)cc(-c4cccc(C(F)(F)F)c4)cn23)c1`, for which the inhibition is 67% (active).
Turning to `Cc1c(C)n(Cc2ccc(Cl)cc2)c2ccc(C(=O)NCCCN3CCOCC3)cc12`, the inhibition is -12.7%.
For the compound `COc1ccc(NC(=O)Nc2ccc3c(c2)C(=O)N([C@@H](C)CO)C[C@@H](C)[C@H](CN(C)S(=O)(=O)c2cccs2)O3)cc1`, the inhibition is -4.93%.
Take `C[C@H]1CN([C@@H](C)CO)C(=O)c2cc(NC(=O)CCC(F)(F)F)ccc2O[C@H]1CN(C)Cc1ccc(C(=O)O)cc1`: the inhibition was -6.5%.
Consider `O=C1O[C@@H](c2ccccc2)[C@@H](c2ccccc2)N2[C@@H](c3ccccc3OCCO)[C@]3(C(=O)Nc4ccc(C#CC5(O)CCCCCC5)cc43)[C@@H](C(=O)N3CCCCCCC3)[C@H]12`, for which the inhibition is 6.97%.
Consider `CC(C)NC(=O)N(C)C[C@H]1OCCCC[C@H](C)Oc2ccc(NC(=O)Nc3ccc(C(F)(F)F)cc3)cc2C(=O)N([C@H](C)CO)C[C@@H]1C`, for which the inhibition was -13.2%.
As to `O=C(N[C@H]1CC[C@@H](CCNS(=O)(=O)c2ccccc2)O[C@@H]1CO)c1cnccn1`, the inhibition was -13.2%.
On to `COc1ccc(NC(=S)SC)cc1OC`, for which the inhibition was -5.52%.
The same measure for `Cc1ccc(COc2ccc(C(=O)NN)cc2)cc1`: -18.7%; for `COCC#Cc1cnc2c(c1)C(=O)N([C@H](C)CO)C[C@H](C)[C@@H](CN(C)C(=O)Nc1cc(F)ccc1F)O2`: -15.1%; for `O=C(NCCN1CCN(Cc2ccccc2)CC1)c1cc2c(=O)[nH]c3ccccc3c2s1`: -32.4%.
With `Cc1cccc(NC(=S)NC23CN4CN(CN(C4)C2)C3)c1`, the inhibition was 82.8% (active).
Consider `C[C@@H]1CN([C@@H](C)CO)C(=O)c2cc(-c3cccnc3)cnc2O[C@H]1CN(C)Cc1ccc(-c2ccccc2)cc1`, for which the inhibition was 20.1%.
The same measure for `CN(Cc1ccccc1F)c1cc2c(c3c1ccn3C)C1CCC2O1` (stereo not given): 61% (active); for `O=C(C1CCCCC1)N1CC2(C1)[C@H](c1ccccc1)[C@H](CO)N2CC1CCCC1`: -23.5%; for `CCc1c(C)nc2c(-c3ccccc3)c(C)nn2c1Nc1ccc(NC(C)=O)cc1`: -12.3%.
With `C/C=C/c1ccc(C2[C@H]3CNC[C@@H]2N3Cc2cccc(F)c2)cc1` (stereo not given in full), the inhibition is 16.5%.
With `Cc1ccc2nc(CN(C)C(=O)[C@@H](Cc3ccccc3)NC(=O)[C@H]3O[C@@H](n4ccc(=O)[nH]c4=O)[C@H](O)[C@@H]3O)[nH]c2c1`, the inhibition is 5.6%.
On to `COc1cccc(NC(=O)Nc2ccc3c(c2)C(=O)N(C)C[C@H](OC)[C@@H](C)CN[C@@H](C)CO3)c1`, for which the inhibition was 45.9%.
On to `C[C@H](CO)N1C[C@H](C)[C@H](CN(C)Cc2ccc(-c3ccccc3)cc2)Oc2ccc(NC(=O)Nc3ccc(F)cc3)cc2CC1=O`, for which the inhibition is -6.38%.
The same measure for `COc1ccc(S(=O)(=O)N(C)CC(=O)N2CCCC2)cc1`: -9.04%; for `O=C1CN(S(=O)(=O)c2ccccc2)C[C@H]2[C@H](c3ccc(C4=CCCC4)cc3)[C@@H](CO)N12`: -19.1%; for `O=C(C[C@@H]1C[C@@H]2c3cc(NC(=O)Nc4ccccc4F)ccc3O[C@@H]2[C@H](CO)O1)NCCc1ccccc1`: 2.98%.
For the compound `C[C@H]1CN([C@@H](C)CO)S(=O)(=O)c2ccc(-c3ccccc3)cc2O[C@H]1CN(C)C(=O)CC1CC1`, the inhibition is 5.01%.
Then `CC1=NNC(=O)C1CCC(=O)N/N=C\c1ccc(Cl)c(Cl)c1` (stereo not given), with -0.875%; and `Cc1cc2oc3ccc(NCCC4CCCN4C)cc3c(=O)c2cc1C` (stereo not given), with 60.4% (active); and `COc1ccc(NC(=O)Nc2cccc3c2O[C@H](CN(C)C(=O)Nc2ccc(F)cc2)[C@@H](C)CN([C@@H](C)CO)C3=O)cc1`, with -2.48%.
For the compound `Nc1ccc(OCC(O)C[n+]2ccc(CCS(=O)(=O)[O-])cc2)cc1` (stereo not given), the inhibition was 58.1% (active).
Turning to `CCCc1ccc(OCC(O)CN2CCN(C(=O)OCC)CC2)cc1` (stereo not given), the inhibition was -8.19%.

The inhibition is the relative decrease from the control value, in per cent.
